{"source": "PubChem BioAssay (NCATS)", "note": "Results filed as inconclusive are left out. Activity calls are given as the source filed them. Calls come from the whole dose curve."}
{"molecular_target": "Peroxisome proliferator-activated receptor delta (Homo sapiens) (UniProt Q03181)", "sequence (Q03181 whole entry, looked up)": "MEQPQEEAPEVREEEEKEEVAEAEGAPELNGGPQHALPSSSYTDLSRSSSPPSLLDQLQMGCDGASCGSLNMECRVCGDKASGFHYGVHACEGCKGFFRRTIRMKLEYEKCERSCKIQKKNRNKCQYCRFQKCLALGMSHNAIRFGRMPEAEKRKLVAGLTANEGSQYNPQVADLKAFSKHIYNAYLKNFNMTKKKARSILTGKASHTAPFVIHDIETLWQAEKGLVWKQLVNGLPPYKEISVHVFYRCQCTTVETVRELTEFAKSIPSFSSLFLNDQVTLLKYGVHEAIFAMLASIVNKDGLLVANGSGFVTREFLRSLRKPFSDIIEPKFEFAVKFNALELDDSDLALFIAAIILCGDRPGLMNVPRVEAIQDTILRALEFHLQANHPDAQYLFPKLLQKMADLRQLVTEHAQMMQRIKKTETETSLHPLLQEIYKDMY", "assay": "qHTS assay for small molecule agonists of peroxisome proliferator-activated receptor delta signaling (AID 588534)", "settings": "HEK293T PPARdelta-UAS-bla, beta-lactamase ratio, 18 h; series mostly up to 76.7 µM", "procedure,_shortened": "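Agonist-mode qHTS; reporter cells, 5 hrs 37 C pre-incubation; compound titration, 18 hrs 37 C; CCF4 dye, 2 hrs RT; fluorescence read. EC50/efficacy via Hill fit.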"}
{"smiles": "O=[N+]([O-])C(CO)(CO)CO", "outcome": "inactive"}
{"smiles": "CC(C)C(C)C", "outcome": "inactive"}
{"smiles": "CC(=O)Nc1ccc(C)cc1", "outcome": "inactive"}
{"smiles": "CSC(=O)c1cccc2nnsc12", "outcome": "inactive"}
{"smiles": "Cc1ccc(N(C)C)cc1", "outcome": "inactive"}
{"smiles": "COCCOCCOCCO", "outcome": "inactive"}
{"smiles": "C[Si]1(C)O[Si](C)(C)O[Si](C)(C)O[Si](C)(C)O[Si](C)(C)O1", "outcome": "inactive"}
{"smiles": "c1cc2c3c(c1)ccc1cccc(c13)C2", "outcome": "inactive"}
{"smiles": "NC(=O)c1ccc([N+](=O)[O-])cc1", "outcome": "inactive"}
{"smiles": "CCCCCCCC/C=C\\CCCCCCCCCCCCC", "outcome": "inactive"}
{"smiles": "Cc1cscn1", "outcome": "inactive"}
{"smiles": "CCSC(=O)N(CC(C)C)CC(C)C", "outcome": "inactive"}
{"smiles": "CCCCCCCCC", "outcome": "inactive"}
{"smiles": "NC(=O)NC(N)=O", "outcome": "inactive"}
{"smiles": "C=CCOC(=O)COCCC(C)C", "outcome": "inactive"}
{"smiles": "Cc1cc(C)cc(O)c1", "outcome": "inactive"}
{"smiles": "NN(c1ccccc1)c1ccccc1", "outcome": "inactive"}
{"smiles": "COC(OC)(C(=O)c1ccccc1)c1ccccc1", "outcome": "inactive"}
{"smiles": "c1ccc(Nc2ccccc2)cc1", "outcome": "inactive"}
{"smiles": "CC(C)=CCC/C(C)=C/C=O", "outcome": "inactive"}
{"smiles": "C=Cc1cccc(C)c1", "outcome": "inactive"}
{"smiles": "CCCCCCCC[Si](OCC)(OCC)OCC", "outcome": "inactive"}
{"smiles": "O=[N+]([O-])c1ccccc1CCO", "outcome": "inactive"}
{"smiles": "Nc1ccccc1S(=O)(=O)O", "outcome": "inactive"}
{"smiles": "COC(=O)c1ccc(C=O)cc1", "outcome": "inactive"}
{"smiles": "Cc1ccc(S(=O)(=O)N=C=O)cc1", "outcome": "inactive"}
{"smiles": "COC(=O)c1ccccc1", "outcome": "inactive"}
{"smiles": "Cc1ccc2ccccc2c1[N+](=O)[O-]", "outcome": "inactive"}
{"smiles": "CC1=CC(C)(C)Nc2ccccc21", "outcome": "inactive"}
{"smiles": "O=[N+]([O-])c1cccc(C(F)(F)F)c1", "outcome": "inactive"}
{"smiles": "CCCCN(CCCC)CCCCCCN(CCCC)CCCC", "outcome": "inactive"}
{"smiles": "OC1CCCC1", "outcome": "inactive"}
{"smiles": "CC(=O)c1ccc([N+](=O)[O-])cc1", "outcome": "inactive"}
{"smiles": "OCCC(F)(F)C(F)(F)C(F)(F)C(F)(F)C(F)(F)C(F)(F)C(F)(F)C(F)(F)F", "outcome": "inactive"}
{"smiles": "CCOC(=O)C(C)C(C)=O", "note": "(centres undefined)", "outcome": "inactive"}
{"smiles": "CCOC(=O)OCC", "outcome": "inactive"}
{"smiles": "COCCO", "outcome": "inactive"}
{"smiles": "Nc1nc(CC(=O)O)cs1", "outcome": "inactive"}
{"smiles": "CC12CCC(CC1=O)C2(C)C", "note": "(centres undefined)", "outcome": "inactive"}
